Source: PubChem BioAssay (National Center for Advancing Translational Sciences (NCATS))
HP1b chromo inh = HTS for Inhibitors of HP1-beta Chromodomain Interactions with Methylated Histone Tails. Potency, µM (top dose mostly 114 µM), hits mostly inhibitors. hit rate 0.56% among 390,000. AID 540317, 2011. AlphaScreen HP1-beta / biotin-H3K9me3 peptide binding; also: nearly all actives have a fitted effect of over 70% in size
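AlphaScreen: HP1-beta (50 nM) preformed 30 min with biotin-H3(1-18)K9me3 peptide (50 nM) in PBS pH 7.4, 0.01% Tween-20. Compound added for 30 min at RT, then streptavidin donor/nickel chelate acceptor beads (10 ug/mL) for 30 min.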
G9a block = qHTS Assay for Inhibitors of Histone Lysine Methyltransferase G9a; Histone-lysine N-methyltransferase EHMT2 (Homo sapiens), Q96KQ7; G9a H3K9 monomethylation, AlphaScreen, 2 h; Potency, µM (highest dose often 102 µM), actives largely listed as inhibitors; hit rate 8.8% among 350,000; also: nearly all actives have a fitted effect of over 75% in size
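Methyltransferase reactions run at room temperature for 2 h (20 nM enzyme, 500 nM biotin-H3K9 peptide, 20 uM SAM) after a 15 min compound preincubation; product detected by AlphaScreen beads and anti-H3K9me1 antibody.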
PLK1 PBD block = qHTS for Inhibitors of PLK1-PDB (polo-like kinase 1 - polo-box domain): Primary Screen; Serine/threonine-protein kinase PLK1 (Homo sapiens), P53350; Plk1 PBD binding of FITC phosphopeptide, fluorescence polarization; Potency, µM, most hits filed as inhibitors; hit rate 2.8% among 360,000; also: series mostly up to about 57 µM; nearly all actives have a fitted effect of over 65% in size
BAZ2B block = qHTS Assay for Inhibitors of BAZ2B; Bromodomain adjacent to zinc finger domain protein 2B (Homo sapiens), Q9UIF8; AlphaScreen BAZ2B-H3K14Ac peptide displacement; Potency, µM (doses to about 114 µM), usual class: inhibitors; hit rate 4.4% among 360,000; AID 504333, 2011; also: nearly all actives have a fitted effect of over 60% in size
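BAZ2B 50 nM plus b-H3(5-23)K14Ac 50 nM, PBS pH 7.4/0.01% Tween-20, 30 min RT; compound added (max 110 uM), 30 min RT; streptavidin donor/Ni-chelate acceptor beads 10 ug/mL final, 20 min dark; AlphaScreen read.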
12-LOX inh = Primary qHTS assay for inhibitors of human arachidonate 12S-lipoxygenase (ALOX12): Round 2 | purified 12hLO, xylenol orange hydroperoxide absorbance | Potency, µM (doses to about 108 µM), hits mostly inhibitors | hit rate 1.1% among 580,000
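Hydroperoxide product was detected by ferrous iron/xylenol orange as the 573 to 405 nm absorbance ratio. Arachidonic acid at 40 uM (final) was turned over for 30 min at room temperature by 150 nM human 12hLO, pH 7.0 Hepes buffer, after 15 min compound preincubation.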
JMJD2A Tudor inh = qHTS Assay for Inhibitors of JMJD2A-Tudor Domain; AlphaScreen JMJD2A-Tudor / H3K4me3 peptide binding; Potency, µM (doses to about 114 µM), actives largely listed as inhibitors; hit rate 4.4% among 390,000; AID 504339, 2011; also: nearly all actives have a fitted effect of over 50% in size
Each line names hits and unclear results; the compound was inactive in the other large screens; ! = not active in a repeat. The list is not random: actives were taken first. Their share in the collection is about 9%. Calls follow the shape of the dose curve; as a rule, active = well fitted curve in the direction sought with a large enough effect; inconclusive = small, poorly fitted or top-dose-only effect, or another doubt; inactive = no such curve, though single readings can be large; an effect the other way counts as inactive or inconclusive.

COc1ccc2cc(/C=C/C(=O)c3ccco3)c(Cl)nc2c1	G9a block 50µM (no result: HP1b chromo inh, PLK1 PBD block, 12-LOX inh, JMJD2A Tudor inh)
COc1ccccc1N1CCN(C(=O)NC23CC4CC(CC(C4)C2)C3)CC1	G9a block 79.4µM
Cc1ccc(C)c(Cn2c(N3CCN(Cc4ccc(F)cc4)CC3)nc3c2c(=O)[nH]c(=O)n3C)c1	none (no result: HP1b chromo inh, G9a block, PLK1 PBD block, BAZ2B block, JMJD2A Tudor inh)
COC(=O)c1cc2oc(C)cc2n1CC(=O)Nc1ccc(C)c(C)c1	G9a block inconclusive
Cc1cc(C)n(/N=C/c2cc(Cl)cc(Cl)c2O)c(=O)c1	none
C1CCN=C(Nc2nn[nH]n2)CC1	G9a block inconclusive, BAZ2B block 79.4µM, 12-LOX inh inconclusive, JMJD2A Tudor inh 7.94µM
O=C(CN(Cc1ccccc1)S(=O)(=O)c1cccc(C(F)(F)F)c1)NC1CCCCC1	none
CC(C)(C)CC(=O)NC[C@H]1O[C@H](Cc2cc(-c3ccc(F)cc3)on2)CC[C@@H]1O	none (no result: HP1b chromo inh, G9a block, PLK1 PBD block, BAZ2B block, JMJD2A Tudor inh)
Cc1onc(-c2ccccc2)c1NC(=O)OC(C)c1cccnc1 (configuration not stated)	none (no result: HP1b chromo inh, G9a block, BAZ2B block, JMJD2A Tudor inh)
CCOc1ccc(NC(=O)C2CCCN(c3cnn(C)c(=O)c3)C2)cc1 (configuration not stated)	none (no result: HP1b chromo inh, G9a block, PLK1 PBD block, BAZ2B block, JMJD2A Tudor inh)
S=c1[nH]nc(-c2cc(-c3ccccn3)nc3ccccc23)o1	G9a block inconclusive, PLK1 PBD block inconclusive
COc1ccc(N2CCN(C(=O)c3ccc(C)cc3)CC2)c([N+](=O)[O-])c1	G9a block inconclusive, BAZ2B block inconclusive, JMJD2A Tudor inh inconclusive
CC(C)c1ccc2[nH]c3nc(SCC(=O)NC4CC4)nnc3c2c1	HP1b chromo inh inconclusive, 12-LOX inh inconclusive, JMJD2A Tudor inh inconclusive
Cc1ccc2c(c1)c1n[nH]c(=S)nc1n2CCc1ccccc1	PLK1 PBD block inconclusive
CC(C)(C)NC(=O)COC(=O)c1cncc(Br)c1	PLK1 PBD block 29.9µM
O=S1(=O)[C@H]2C[C@@H]3C=C[C@@]2(CN1Cc1ccc(F)cc1)O3	PLK1 PBD block 23.8µM, JMJD2A Tudor inh inconclusive
CNc1ccccc1C(C)(C)c1cc(-c2cccc(OC)c2)no1	G9a block 1.58µM
N#Cc1cc([N+](=O)[O-])ccc1NC(=O)COC(=O)C12CC3CC(CC(Br)(C3)C1)C2	none (no result: HP1b chromo inh, G9a block, PLK1 PBD block, BAZ2B block, JMJD2A Tudor inh)
CCOc1ccc(OCC)c(NC(=O)CN2CCN(CC)CC2)c1	HP1b chromo inh inconclusive, G9a block 20µM, BAZ2B block inconclusive, 12-LOX inh inconclusive, JMJD2A Tudor inh 0.89µM
COc1ccc2c(c1)-c1ccccc1S(=O)(=O)N2C(C)=O	PLK1 PBD block 26.7µM, 12-LOX inh inconclusive
CC(=O)c1ccc(S(=O)(=O)N2CCn3cccc3C2C)cc1 (configuration not stated)	G9a block inconclusive, 12-LOX inh inconclusive
CC(OC(=O)C1CCN(S(=O)(=O)c2ccc(F)cc2)CC1)C(=O)NC1CCCCC1C (configuration not stated)	none
Cn1nccc1-c1cnc2n[nH]c(-c3ccc4c(c3)OCO4)c2n1	none (no result: HP1b chromo inh, G9a block, PLK1 PBD block, BAZ2B block, JMJD2A Tudor inh)
COc1cccc(C2c3c(ncn(-c4ccccc4)c3=N)Oc3ccc4ccccc4c32)c1 (configuration not stated)	JMJD2A Tudor inh 56µM (no result: HP1b chromo inh, G9a block, PLK1 PBD block, BAZ2B block, 12-LOX inh)
CCOC(=O)c1ccc(N2CSC3=C(C#N)C(c4ccc(OC)cc4OC)CC(=O)N3C2)cc1 (configuration not stated)	G9a block 12.6µM, BAZ2B block 50.1µM, 12-LOX inh inconclusive
O=S(=O)(Nc1ccc(O)c(CN2CCCCC2)c1)c1ccccc1	G9a block 45µM
N#C/C(=C\c1ccc(N2CCOCC2)cc1)c1ccccc1	none
Cc1c(Cl)cccc1NC(=O)NCc1ccccn1	none
C=CCc1ccccc1OCC(O)CNC (configuration not stated)	G9a block 50.1µM
CC1CCN(S(=O)(=O)c2ccc3c(c2)CCN3C(=O)Nc2cccc(Br)c2)CC1	none (no result: PLK1 PBD block)
CCCC(=O)NCc1ccccc1Cl	none
CCOc1ccc(S(=O)(=O)NCCC(=O)NCC(c2ccccc2OC)N2CCCC2)cc1 (configuration not stated)	none
NS(=O)(=O)c1ccc(NC(=S)NC(=O)C2CCCCC2)cc1	G9a block inconclusive, 12-LOX inh inconclusive
CCOC(=O)CCC(=O)Nc1cc(S(=O)(=O)N2CCOCC2)ccc1N1CCCCC1	none
CC(C(=O)Nc1ccc(O)cc1)c1cccc(C(=O)c2ccccc2)c1 (configuration not stated)	PLK1 PBD block 12µM, BAZ2B block inconclusive (no result: G9a block)
O=C(Nc1ccc2c(c1)OCCO2)NC1(C(F)(F)F)Oc2ccccc2O1	G9a block 2µM, 12-LOX inh inconclusive, JMJD2A Tudor inh inconclusive
COc1ccc(C(=O)c2c(C(F)(F)F)oc3c2C(=O)c2ccccc2C3=O)cc1OC	HP1b chromo inh inconclusive, G9a block 14.1µM, BAZ2B block inconclusive, JMJD2A Tudor inh inconclusive
Cc1cc2c(c(=O)n(-c3ccc(F)cc3)c(=O)n2CC(=O)Nc2ccccc2F)n1C	none (no result: HP1b chromo inh, G9a block, PLK1 PBD block, BAZ2B block, JMJD2A Tudor inh)
Cc1ccc(NC2CCCN(C(=O)C3CCCCC3)C2)cc1C (configuration not stated)	BAZ2B block 79.4µM (no result: G9a block)
Cc1cccc(C(C)C)c1NC(=O)C1CN(S(=O)(=O)c2ccccc2)CCN1S(=O)(=O)c1ccccc1 (configuration not stated)	G9a block 71µM
CCN(C(=O)c1cccs1)c1nnc(-c2ccncc2)s1	none
CC(=O)NCCc1nc2ccccc2n1CCOc1ccccc1	PLK1 PBD block 23.8µM
c1ccc(-c2ccc(CN3CCSCC3)cc2)cc1	HP1b chromo inh inconclusive, BAZ2B block inconclusive, 12-LOX inh inconclusive, JMJD2A Tudor inh 20µM (no result: G9a block)
COc1cc([N+](=O)[O-])ccc1NC(=O)NNC(=O)c1sccc1C	G9a block 71µM
CCCCn1c(SCC(=O)c2ccc(O)c(O)c2)nc2ccsc2c1=O	HP1b chromo inh inconclusive, BAZ2B block inconclusive, JMJD2A Tudor inh inconclusive (no result: 12-LOX inh)
O=C(CSc1nnc(-c2ccncc2)n1-c1ccc(F)cc1)NCc1ccc2c(c1)OCO2	none (no result: HP1b chromo inh, G9a block, PLK1 PBD block, BAZ2B block, JMJD2A Tudor inh)
Cc1nn(-c2ccccc2)c2c1C(c1cccs1)C(C#N)=C(N)O2 (configuration not stated)	HP1b chromo inh 50µM, G9a block 35µM, PLK1 PBD block inconclusive, BAZ2B block 40µM, JMJD2A Tudor inh 56µM (no result: 12-LOX inh)
Cc1ccc(N2CC(C(=O)N3CCC(C(=O)Nc4nnc(C(C)C)s4)CC3)CC2=O)cc1 (configuration not stated)	G9a block 45µM, 12-LOX inh inconclusive
Cc1ccc(NC(=O)c2nn(C)c3c2CS(=O)(=O)c2ccccc2-3)c(Cl)c1	G9a block inconclusive, BAZ2B block inconclusive (no result: PLK1 PBD block)
CNc1oc(-c2cccs2)nc1S(=O)(=O)c1ccccc1	G9a block inconclusive
